Assay results: ChEMBL document CHEMBL3433997, “St. Jude Leishmania screening dataset” (2016)

molecular target: Glucose transporter (Leishmania mexicana) (UniProt O61059); test: ST_JUDE_LEISH: Cytotoxicity at 2uM final concentration against transgenic Leishmania Mexicana promastigotes LmGT2 that are glucose transport deficient and complemented with the L. Mexicana glucose transporter 2. Activity is measured by DNA content using SYBR green in vitro; format: functional

SMILES | inhibition [%]
COc1ccc(-n2ccnc2SCC(=O)Nc2cccc(C(F)(F)F)c2)c(OC)c1 | -0.9
CC(C)CNCc1ccc(-c2cccc(CNC3CCN(Cc4ccccc4)CC3)c2)cc1 | 5.23
Cn1c(NC(=O)C2CCCN(C(=O)c3ccc(O)c(-c4ccc(Cl)c(Cl)c4)c3)C2)nc2ccccc21 (stereo not given) | -7.08
CCCc1cc(Cc2cnc(N)nc2N)cc(CC)c1O | 0.25
Cc1cccc2nc(-c3cccc(-c4ccc(NC(=O)Nc5ccc(F)c(F)c5F)cc4)c3)[nH]c12 | 3.22
CN1CCC(C(=O)N(Cc2ccc(-c3ccc(CNCCc4ccccc4)cn3)cc2)Cc2cccc(F)c2)CC1 | 4.08
Nc1ccnc(N2CCC(CCOc3ccnc4cc(Cl)ccc34)CC2)c1 | 6.6
CC(C)(C)COc1ccc2c(N)n[nH]c2c1 | -0.66
COc1ccc2c(=NN=Cc3ccccc3F)cc(C)[nH]c2c1 | 0.39
O=C(Nc1cc(C(F)(F)F)ccc1Cl)c1ccc(Cn2cc(Br)cn2)cc1 | -9.62
Cc1noc(C)c1CN1Cc2ccccc2OC2(CCN(Cc3c[nH]c4cnccc34)CC2)C1 | 2.32
CC(=O)N1CCC(C(=O)Nc2ccc(-c3cccc(-c4nc5cccc(C)c5[nH]4)c3)cc2)CC1 | 0.44
Cc1c(Cc2ccc(C(C)C)cc2)cnc2nc(N)nc(N)c12 | 1.42
CN(C)CCOc1cc(NC(=O)Nc2cccc3c(-c4ccncc4)cccc23)ccc1I | 4.12
CCOc1cccc2nc(NCCCNCc3ccc(Cl)c(Cl)c3)cc(NCCCNCc3ccc(Cl)c(Cl)c3)c12 | -0.45
Fc1ccc2ncc(Cl)c(CCN3CCC(NCc4cc5c(cn4)OCCO5)CC3)c2c1 | -0.41
c1cc(CNC2Cc3ccccc3C2)cc(-c2cnc(N3CCNCC3)nc2)c1 | 1.2
O=C(Nc1ccc(OC2CCN(Cc3ccc(F)cc3)C2)c(Cl)c1)c1ccsc1 (stereo not given) | 1.2
CCCNC(=O)Nc1ccc(N(C)c2ccnc(NC3CC3)n2)cc1 | 5.87
CNCc1cccc2nc(-c3csc(Cc4cc(Cl)ccc4OCC(C)C)n3)[nH]c12 | -0.08

SMILES | inhibition [%]
CCCCCCCCCN1CC[C@@H](CCCc2ccnc3ccc(O)cc23)[C@@H](CC)C1 | -1.91
Cc1cccc(-c2ccc(NC(=O)C3CCN(Cc4cccc(O)c4)CC3)cc2)c1 | -0.58
CC1CN(c2cnn(Cc3cccc(NC(=O)Nc4ccc(F)cc4[N+](=O)[O-])c3)c(=O)c2Cl)CC(C)N1 (stereo not given) | -0.22
O=C(/C=C/c1ccc(Cl)c(Cl)c1)NCCCCCN1CCCN(C(=O)Nc2ccc(Cl)c(Cl)c2)CC1 | -0.85
CC(C)(C)CNCC(C)(C)c1nc(-c2ccc(Cl)c(O)c2)c(-c2ccncc2)[nH]1 | -1.37
COc1cccc(CN2Cc3ccccc3OC3(CCN(Cc4c[nH]c5cnccc45)CC3)C2)c1 | 0.59
CCN(CC)CCOc1ccc(Nc2ncc3cc(-c4c(Cl)cccc4Cl)c(=O)n(C)c3n2)cc1 | 17.9
O=[N+]([O-])c1cccc(CNCC2CCN(CCc3ccccc3)CC2)c1 | 2.16
CN1CCN(Cc2cccc(Nc3nccc(Nc4ccc(Oc5ccccc5)cc4)n3)c2)CC1 | 5.8
COc1cc(NC(=O)c2cc([N+](=O)[O-])ccc2NC(=O)CNC2CCCC(C)C2C)cc(OC)c1 (stereo not given) | 3.41
CC1CN(c2cnn(Cc3ccc(NC(=O)Nc4ccc(F)cc4[N+](=O)[O-])cc3)c(=O)c2Cl)CC(C)N1 (stereo not given) | 2.58
Cc1cc(N[C@@H](Cc2ccccc2)C(=O)NCc2cccs2)nc(NCCc2cccnc2)n1 | 1.02
COc1ccc(COc2c(OC)cc(Cc3cnc(N)nc3N)cc2OC)cc1 | 6.57
CN1CCN(c2ccnc3ccc(NC(=O)Nc4ccccc4Br)cc23)CC1 | 0.11
CCCCN(CCCC)CCCN(CCCN(CCCC)CCCC)c1cc(C)nc(Nc2ccc3cc(Br)ccc3c2)n1 | 6.68
CC(C)(C)c1ccc(NC(=O)c2ccc(CN3CCCN(Cc4ccsc4)CC3)cc2)cc1 | 11.9
CC(C)n1c(C2CCN(CC3CCN(C(=O)/C=C/c4ccc(Cl)c(Cl)c4)CC3)CC2)nc2ccccc21 | -0.72
O=C(NCc1cccc2ccccc12)C1CCCN(C(=O)c2ccc(O)c(-c3ccc(Cl)c(Cl)c3)c2)C1 (stereo not given) | 1.88
CC(C)(C)c1ccccc1OCCCON1C(=N)N=C(N)NC1(C)C | 37.1
CCOc1ccc2c(c1)N(C(=O)C=Cc1ccccc1)C(C)(C)c1ssc(=S)c1-2 | 0.85
